Source: PubChem BioAssay AID588453 (National Center for Advancing Translational Sciences (NCATS), 2011)
The campaign covered roughly 390,000 compounds. About 4,000 (1%) were called active. About 4% were inconclusive and are not listed. For the sample, actives were picked, then their nearest neighbours and some compounds at random. Values without a mark were called inactive. Calls come from the whole dose curve; as a rule, active = well fitted inhibition curve with a large enough effect; inconclusive = small, poorly fitted or top-dose-only effect; inactive = no such curve, though single readings can be large or run the other way.

Biological target: Thioredoxin reductase 1, cytoplasmic (Rattus norvegicus) (UniProt O89049)
Assay: qHTS Assay for Inhibitors of Mammalian Selenoprotein Thioredoxin Reductase 1 (TrxR1): qHTS; note: nearly all actives have a fitted effect of over 65% in size
Conditions: recombinant rTrxR1, NADPH fluorescence consumption, selenite substrate; series mostly up to 114 µM; activity change, negative = inhibition: at the top concentration
In short: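 Rat TrxR1 (90 nM in the dispensed reagent) was pre-reduced with 400 uM NADPH for 5 min at room temperature, then incubated with compound for 15 min. After 400 uM selenite was added, NADPH fluorescence (Ex 340/Em 450 nm) was followed for 8 min.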
% is set by controls: 0 for no effect and ±100 for the full control effect; potency is the fitted concentration of half-maximal effect.

Chain of Thioredoxin reductase 1, cytoplasmic (Rattus norvegicus) (O89049 whole entry, looked up): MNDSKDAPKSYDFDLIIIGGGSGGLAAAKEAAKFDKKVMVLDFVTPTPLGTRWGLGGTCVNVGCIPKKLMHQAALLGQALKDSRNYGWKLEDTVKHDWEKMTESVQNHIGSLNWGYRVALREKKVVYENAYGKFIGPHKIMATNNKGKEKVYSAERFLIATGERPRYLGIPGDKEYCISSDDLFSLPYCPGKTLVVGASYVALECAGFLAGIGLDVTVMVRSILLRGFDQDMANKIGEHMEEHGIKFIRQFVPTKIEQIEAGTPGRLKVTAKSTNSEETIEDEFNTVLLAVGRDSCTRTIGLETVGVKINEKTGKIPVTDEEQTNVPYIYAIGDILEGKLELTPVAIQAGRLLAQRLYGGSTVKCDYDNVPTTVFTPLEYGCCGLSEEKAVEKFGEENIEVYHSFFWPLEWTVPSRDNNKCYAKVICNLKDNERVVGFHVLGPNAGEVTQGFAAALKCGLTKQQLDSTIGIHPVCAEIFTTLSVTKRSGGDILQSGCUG

SMILES | activity change, negative = inhibition | Potency
Cc1cccc(NC(=O)C2CCN(S(=O)(=O)c3c(C)noc3/C=C/c3ccco3)CC2)c1 | -7.03% | 
CCOC(=O)c1c(C)oc2nc(C)nc(Nc3ccc(CC)cc3)c12 | 38.5% | 
C=CCN1C(=O)C(O)(CC(=O)c2ccccn2)c2ccccc21 (centres undefined) | -1.4% [at 57.1 µM] | 
COc1ccc(/C=C/c2ccccn2)cc1OC | 8.3% | 
Cn1c(=O)oc2cc(S(=O)(=O)CCC(=O)NCCc3ccc(Cl)cc3)ccc21 | 4.76% | 
Cc1cccc(C(=O)Nc2ccc(S(=O)(=O)N3CCCCC3c3cccnc3)cc2)c1 (centres undefined) | 20.3% [at 57.1 µM] | 
Cc1nnc(N2CCCC(C(=O)NCCN(C)C)C2)c2nn(-c3ccccc3)c(C)c12 (centres undefined) | 14.7% | 
O=C1c2ccccc2C(=O)N1CCC(O)C[N+](=O)[O-] (centres undefined) |  | 70.8 µM (active)
O=C(Nc1ccc([N+](=O)[O-])cc1)c1cnn2c1NC(=C1CC1)C=C2C(F)F | 21.2% | 
COc1ccc(Cc2nnc(SCC(=O)c3cccc([N+](=O)[O-])c3)n2C)cc1 |  | 79.4 µM (active)
COc1cc(OC)cc(C(=O)OCC(=O)Nc2sccc2C(N)=O)c1 | 15.1% | 
COc1ccc(-c2nc3ccc(C(=O)NCc4ccc(C)cc4)cc3nc2-c2ccc(OC)cc2)cc1 | 36.4% [at 57.1 µM] | 
CCN1CCN(C(c2cccnc2)c2cc(Cl)c3cccnc3c2O)CC1 (centres undefined) |  | 4.47 µM (active)
CCOc1ccc(N2C(=O)CC(N(O)c3ccccc3)C2=O)cc1 (centres undefined) |  | 12.6 µM (active)
CN(C)c1ccc(/C=C/c2sc3ccccc3[n+]2C)cc1 | -0.933% | 
Cc1ccccc1-n1nc(C)c2cc(C(=O)NC3CC3)sc21 | 3.32% | 
Oc1ccc(CNc2ccccc2O)cc1 |  | 7.94 µM (active)
Cc1ccc(CN2CCC(n3nccc3NC(=O)CCCc3ccccc3)CC2)o1 |  | 70.8 µM (active)
COc1ccc(-c2oc3ncnc(NCCCO)c3c2-c2ccc(OC)cc2)cc1 | 4.95% [at 57.1 µM] | 
O=C(Nc1cccc(-c2nc3ccccc3o2)c1)c1cccc(Br)c1 | 18.4% [at 57.1 µM] | 
CCOc1ccc(C(C)=O)cc1COC(=O)CNC(=O)c1cccs1 |  | 22.4 µM (active)
NC(=O)CSc1oc(-c2cccs2)nc1S(=O)(=O)c1ccccc1 | 7.07% [at 57.1 µM] | 
COc1ccc(C)cc1NC(=O)COCc1cc(-c2cccs2)on1 | 15% | 
Cc1ccc(C)n1-c1nnc(N2CCC(C(=O)NCc3ccc(F)cc3)CC2)s1 | -27.1% | 
COc1ccc(CCNC(=O)c2nn(C)c3c2CSc2ccccc2-3)cc1OC | 9.84% | 

SMILES | activity change, negative = inhibition | Potency
CC/C=C/C(=O)N1CC2(CC(c3cccc(NC(=O)CC)c3)=NO2)C[C@H]1C(N)=O (some centres undefined) | -13.2% [at 57.1 µM] | 
N#Cc1cc2[nH]c(=O)c(=O)[nH]c2cc1[N+](=O)[O-] | -3.39% | 
NS(=O)(=O)c1cccc(NC(=O)COC(=O)/C=C/c2ccco2)c1 | -45.1% | 
Cc1scc(C(=O)NNC(=S)NCC(C)C)c1C | 5.78% | 
CC(C)CCN(C(=O)Nc1ccc(Cl)c(Cl)c1)C(C)c1cccs1 (centres undefined) | 28.6% [at 57.1 µM] | 
Cc1ccc(NC(=O)CN2c3ccccc3S(=O)(=O)c3ccccc32)cc1F | 11.6% | 
CSc1ccccc1NC(=O)CCS(=O)(=O)c1nc(-c2cccs2)cc(C(F)(F)F)n1 |  | 14.1 µM (active)
Cc1cccc(NC(=O)CSc2nc3c([nH]c4ccccc43)c(=O)n2-c2cc(C)cc(C)c2)c1 | 16% [at 57.1 µM] | 
O=C(NC(=S)NC1CCSC1=O)c1ccccc1F (centres undefined) | 9.7% | 
Cc1cccc(-n2ncc(Cl)c(Cl)c2=O)c1 |  | 44.7 µM (active)
CCOc1n[nH]c(-c2ccccc2)n1 | -18.3% | 
CS(=O)c1ccc(/C=C2\C=Cc3ccccc32)cc1 (centres undefined) | -8.61% | 
CCOC(=O)c1c(NC(=O)CSc2cn(CCNC(=O)c3cccc(C(F)(F)F)c3)c3ccccc23)sc2c1CCC2 | 16.1% [at 11.4 µM] | 
Cc1cccc(-c2nnc(SC(C)C(=O)Nc3ccccc3)n2C)c1 (centres undefined) | 6.51% | 
Cc1cc2[nH]ncc2cc1NC(=S)NC(=O)c1ccccc1 |  | 7.08 µM (active)
C[n+]1ccccc1C1CCCC/C1=N\Nc1ccc([N+](=O)[O-])cc1[N+](=O)[O-] (centres undefined) | -2.33% | 
Cc1cccc(N2CCN(C(=O)CCn3c(=O)c4cccn4c4cccnc43)CC2C)c1 (centres undefined) | 7.19% | 
COc1ccc(NS(=O)(=O)c2cc3c4c(c2)CC(=O)N4CCC3)cc1Cl | 18.3% [at 57.1 µM] | 
O=C(CCl)N(Cc1cccc([N+](=O)[O-])c1)c1cccc(Cl)c1 |  | 7.94 µM (active)
O=C(CCc1nc(CN2CCN(S(=O)(=O)c3ccc(Br)cc3)CC2)no1)N1CCCCC1 | 12.7% | 
c1ccc(-c2nccc(-c3ccc(-n4cnc5ccccc54)cc3)n2)nc1 | -11.2% | 
O=C(CCC1N=C2c3ccccc3N=C(SCc3ccccc3F)N2C1=O)NCCc1ccccc1 (centres undefined) | 6.07% [at 57.1 µM] | 
COc1ccc(N=C2C=CC(=O)O2)cc1 |  | 10 µM (active)
CCc1nc2ccc(C(=O)N3CCN(c4cc(Cl)ccc4C)CC3)cc2nc1CC | 9.4% [at 57.1 µM] | 
c1ccc(C2c3[nH]c4ccccc4c3CCN2Cc2cccn2-c2cccnc2)nc1 (centres undefined) |  | 50.1 µM (active)

SMILES | activity change, negative = inhibition | Potency
CCOc1ccc(C(C)=O)cc1COC(=O)c1cnc(Cl)c(Cl)c1 | 24.3% [at 57.1 µM] | 
COc1ccc(C(C[N+](=O)[O-])n2nc(C)cc2C)cc1 (centres undefined) |  | 8.91 µM (active)
COc1cc2nc(Cl)nc(NC3CC3)c2cc1OC |  | inactive
CCOc1ccccc1NC(=O)CCn1cnnn1 | -3.59% [at 57.1 µM] | 
Cc1ccc(S(=O)(=O)N(C)C)cc1NC(=O)C1Cc2ccccc2CN1C(=O)c1ccco1 (centres undefined) |  | 39.8 µM (active)
O=C(Nc1ccccc1)c1ccccc1OCc1ccccc1 | 17.6% | 
COc1cc(OC)c2c(C)cc(=O)oc2c1C(CCN1CCCCC1)c1ccc(N(C)C)cc1 (centres undefined) | -4.41% | 
CCn1c(CNC(=O)C23CC4CC(CC(C4)C2)C3)nnc1SCC(=O)Nc1ccc(OC)cc1 | -3.1% | 
O=C1c2ccccc2C(=O)N1CCOc1ccc(F)cc1 | 17.5% | 
C/C(=N\Nc1cccc(C(=O)O)c1)c1ccc2c(c1)Nc1ccccc1S2 | -0.323% | 
O=C(Cn1ncn2nc(-c3cccs3)cc2c1=O)NCc1cccc(Br)c1 | 17.3% | 
COc1ccccc1NC(=O)CSc1nnc(-c2ccoc2C)n1CCc1ccccc1 | -4.19% | 
CCN(CC)/[N+]([O-])=N/OCOC(=O)Cc1c(C)n(C(=O)c2ccc(Cl)cc2)c2ccc(OC)cc12 | 13.3% [at 0.457 µM] | 
Cc1cccc(Cn2c(=O)n(CCC(=O)NCCc3ccc(Cl)cc3)c(=O)c3sccc32)c1 | 7.89% | 
COc1ccc(N=Nc2c(-c3ccc(OC)cc3)[nH]oc2=O)cc1 | 19.7% [at 57.1 µM] | 
CCc1ccc(NS(=O)(=O)c2ccc3[nH]cc(C(=O)NCCc4cccc(C)c4)c(=O)c3c2)cc1 | 40.2% [at 57.1 µM] | 
COc1cc2[nH]c(C)c(CCN3CCN(c4ccccc4)CC3)c2cc1OC | -33.1% | 
COc1ccc(NC(=O)CSc2nc3ccccc3[nH]2)cc1 | 27.2% | 
COc1ccccc1C(=O)OCC(=O)NCCNC(=O)COC(=O)c1ccccc1OC | -10.2% | 
CC1(C)Cc2ccccc2-c2c[nH]c(=O)n21 | 3.99% | 
CN(Cc1ccccc1)c1ccc(/C=C/c2ccnc3ccccc23)cc1 | 0.744% | 
CCOc1ccc(C2c3[nH]c4ccccc4c3CCN2Cc2cccn2-c2ncccn2)cc1 (centres undefined) | -8.64% | 
Brc1nc2ncnc(NCc3ccco3)c2[nH]1 | 24.3% [at 0.0914 µM] | 
COC(=O)c1ccccc1NC(=O)Cc1ccccc1OC | -5.24% | 
CN(C)c1ccc(/C=C/c2c3ccccc3nc3ccccc23)cc1 |  | inactive

SMILES | activity change, negative = inhibition | Potency
O=C(/C=C/c1ccco1)NC(=S)N1CCCCC1 |  | 28.2 µM (active)
Nc1ncnc2nnsc12 | -0.422% | 
O=C(NCc1ccco1)c1ccc(NS(=O)(=O)c2cccc([N+](=O)[O-])c2)cc1 | -1.92% | 
Cc1cccc(C2CC(=O)Oc3c2c(=O)n(C)c2ccccc32)c1 (centres undefined) | -4.1% | 
Cc1cc(C)cc(C(=O)NC2C(=O)N3C(C(=O)O)=C(CSc4nnc(C)s4)CSC23)c1 (centres undefined) |  | 8.91 µM (active)
CC(C)(C)c1cc(CN2CCN(CCC#N)CC2)cc(C(C)(C)C)c1O |  | 4.47 µM (active)
COc1ccc(NC(=O)CSc2nc3ncccc3[nH]2)c(OC)c1 | 6.36% | 
CC1CCN(C(=O)c2ccc(S(=O)(=O)Cc3cc(F)ccc3F)c([N+](=O)[O-])c2)CC1 |  | 10 µM (active)
CC(C)(C)n1nnnc1C(c1ccc(Cl)cc1)N1CCSCC1 (centres undefined) | 13.3% | 
Cc1ccccc1OCCC(=O)OCC(=O)NC(C)c1ccccc1 (centres undefined) | -7.06% | 
Cc1nn(CC(=O)O)c(=O)c2cc3cc(F)ccc3n12 | 18.2% | 
CCC(Sc1nc2n[nH]c(C)c2c(=N)n1-c1ccccc1Cl)C(=O)N(CC)CC (centres undefined) | -4.73% [at 57.1 µM] | 
Cc1nccc(-c2ccc(-n3c(C)ccc3C)cc2)n1 |  | 79.4 µM (active)
Cc1ccc(-c2cc(C(=O)NN)n[nH]2)o1 | 5.28% [at 57.1 µM] | 
Cc1cccc(C(=O)N2CCc3cc(CNC(=O)Cc4ccc(F)cc4)ccc32)c1 | 5.2% [at 57.1 µM] | 
CCN1CCc2nc3sc(C(=O)Nc4ccccc4OC(F)(F)F)c(N)c3cc2C1 | -1.24% | 
Cc1cccc2sc(N(CCCN(C)C)C(=O)CCS(=O)(=O)c3ccccc3)nc12 |  | 15.8 µM (active)
O=C(NCc1ccccc1Cl)c1cccn1-c1nnc(N2CCCCC2)s1 | -0.494% [at 57.1 µM] | 
COc1ccc(NC(=O)COCc2cc(-c3ccco3)on2)cc1 | 23.4% [at 57.1 µM] | 
CCc1ccc(OCCCn2c(CCCNC(=O)C3CCCCC3)nc3ccccc32)cc1 | 7.76% | 
COc1ccc(S(=O)(=O)Nc2cccc3cccnc23)c(N)c1 | 10.7% | 
CC1CC(=NNC(=O)C2COc3ccccc3O2)CC(C)(C)C1 (centres undefined) | 18.3% | 
CCOC(=O)N1CCc2c(sc(NCc3cccc(F)c3)c2C(=O)Nc2ccccc2OCC)C1 | 10.3% [at 57.1 µM] | 
Cc1ccc(Nc2c(-c3ccc(Cl)cc3)nc3sccn23)c(C)c1 | 2.44% | 
